Assay results as given in PubChem BioAssay (NCATS).
This is one part of the list. Entries that show only a call come without a potency. Inconclusive results are not listed. Activity calls are given as the source filed them. Calls follow the shape of the dose curve; as a rule, active = well fitted curve in the direction sought with a large enough effect; inconclusive = small, poorly fitted or top-dose-only effect, or another doubt; inactive = no such curve, though single readings can be large; an effect the other way counts as inactive or inconclusive.

target: Endonuclease 4 (Escherichia coli (strain K12)) (UniProt P0A6C1); test: Counterscreen for APE1 Inhibitors: qHTS Assay for Inhibitors of Endonuclease IV (AID 2565); conditions: E. coli Endo IV, fluorogenic AP-site DNA cleavage; series mostly up to 27.1 µM
How it was run: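 Read-out: fluorescence rise (ex 525/em 598 nm) from incision of a TAMRA/BHQ-2 double-stranded THF abasic-site substrate (50 nM), measured kinetically; third-minus-first read difference gave reaction progress. Enzyme 2 nM.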

SMILES | outcome
N#Cc1ccccc1CN1C(=O)S/C(=C/c2cccn2-c2cccc(C(=O)O)c2)C1=O | inactive
CC(C)(C)C(=O)OCc1nc(-c2ccc(O)c(O)c2)cs1 | inactive
COc1cc([C@H](Cc2ccccc2)NC(C)=O)oc(=O)c1 | inactive

target: DNA repair nuclease/redox regulator APEX1 (Homo sapiens) (UniProt P27695); test: Confirmation qHTS Assay for Inhibitors of the Human Apurinic/apyrimidinic Endonuclease 1 (APE1) (AID 2572); conditions: purified APE1, fluorogenic abasic-site DNA cleavage; series mostly up to 57.1 µM; also: nearly all actives have a fitted effect of over 30% in size; also: potency is read from the fitted curve at half-maximal effect;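 as to activity change, negative = inhibition: fluorescence gain from purified APE1 cutting a TAMRA/BHQ-2 THF abasic duplex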
Sequence (P27695 whole entry, looked up): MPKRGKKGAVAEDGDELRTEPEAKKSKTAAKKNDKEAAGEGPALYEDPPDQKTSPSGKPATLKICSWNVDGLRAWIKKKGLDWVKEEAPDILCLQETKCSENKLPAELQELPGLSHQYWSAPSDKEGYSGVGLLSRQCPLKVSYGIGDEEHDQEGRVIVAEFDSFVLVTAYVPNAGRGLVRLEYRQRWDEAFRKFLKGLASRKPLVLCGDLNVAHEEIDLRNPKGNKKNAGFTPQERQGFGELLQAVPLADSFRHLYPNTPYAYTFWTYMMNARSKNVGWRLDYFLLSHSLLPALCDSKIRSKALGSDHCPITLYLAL
How it was run: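 APE1 preincubated 15 min RT with compound; 50 nM TAMRA/BHQ-2 THF-abasic duplex added; kinetic fluorescence, 3 reads at 60 s intervals, Ex 525/Em 598; progress = read 3 minus read 1.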

SMILES | Potency
CCOCN(C(=O)Cn1c(C(C)O)nc2ccccc21)c1c(C)cccc1CC (stereo not drawn) | inactive
COc1ccc(NC(=O)CSc2nc(NS(=O)(=O)c3ccc(C)cc3)cc(=O)[nH]2)cc1 | 39.8 µM (active)
N#Cc1ccccc1CN1C(=O)S/C(=C/c2cccn2-c2cccc(C(=O)O)c2)C1=O | 14.1 µM (active)
CC(C)(C)C(=O)OCc1nc(-c2ccc(O)c(O)c2)cs1 | 11.2 µM (active)
CC(=O)NS(=O)(=O)c1ccc(NC(=O)C2C3C=CC(C3)C2C(=O)O)cc1 (stereo not drawn) | inactive
O=C(NCc1ccccn1)c1ccc2nc(-c3ccco3)c(-c3ccco3)nc2c1 | 8.91 µM (active)

tested on: not listed separately; test: qHTS Assay for Inhibitors of Fructose-1,6-bisphosphate Aldolase from Giardia Lamblia: Giardia lamblia growth inhibition (AID 2785); conditions: Giardia lamblia trophozoite growth inhibition; series mostly up to 57.5 µM; also: nearly all actives have a fitted effect of over 70% in size
How it was run: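 G. lamblia WB trophozoites (100 cells/well) were grown with compound at 37C for 48 h in modified TYI-S-33 medium, pH 7.0. Growth was measured by ATPlite luminescence after 20 min at room temperature.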

SMILES | activity change, negative = inhibition | Potency
COc1ccc(CN2CCN(Cc3ccc(OC)c(OC)c3OC)CC2)cc1 | 6.68% [at 10.4 µM] (inactive) | –
Cc1nc(N2CCOCC2)sc1C(=O)NN | – | inactive
COCCN(C(=S)Nc1ccccc1OC)C1CCN(C(C)C)CC1 | – | inactive
CN(C)CCOc1ccc(Cl)cc1C(C)(C)C | -6.56% [at 10.4 µM] (inactive) | –
Cc1nc2ccc(NC(=S)N3CCC(C)CC3)cc2nc1C | – | inactive

tested on: not listed separately; test: qHTS Assay for Inhibitors of Fructose-1,6-bisphosphate Aldolase from Giardia Lamblia: Mammalian cellular toxicity (AID 2786); conditions: mammalian cell viability counter-screen; series mostly up to 57.5 µM;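 also: compound exposure lasted 48 h before reading; nearly all actives have a fitted effect of over 60% in size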; also: potency is read from the fitted curve at half-maximal effect
How it was run: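 CHO cells seeded at 250 cells/well with pin-tool-added compound, incubated 48 h at 37 °C, 5% CO2. Viability read as ATP content by ATPlite luminescence after 20 min.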

SMILES | Potency
CN1CCN(CCCCOc2ccccc2-c2ccccc2)CC1 | inactive
Cc1cc(C)n(-c2ccc(Cl)c(C(=O)O)n2)n1 | inactive
Cc1cccc(-c2nnc(SCC(=O)O)n2Cc2ccccc2)c1 | inactive
O=C(Nc1ccccc1Cl)O/N=C(/c1ccccc1)c1ccccn1 | inactive
CCc1ccc2c(c1)C1(NN=C(c3ccccc3)S1)C(=O)N2 (stereo not drawn) | 25.1 µM (active)
Cc1nc(N2CCOCC2)sc1C(=O)NN | inactive
Cc1ccc(OCCCCc2c(C)n[nH]c2C)cc1 | inactive
Oc1ccc2ccccc2c1N=Nc1nccs1 | 10 µM (active)
CNC(=S)N/N=C/c1ccc(N2CCOCC2)s1 | inactive
COc1cc(CN2CCN(Cc3ccc(C)cc3)CC2)c([N+](=O)[O-])cc1OC | inactive
CC(=O)NC1CCN(CC(=O)Nc2nccs2)CC1 | inactive
CCS(=O)(=O)c1cc([N+](=O)[O-])c(Sc2ccccc2N)s1 | inactive
Cc1nnc(SCC2=C(C(=O)O)N3C(=O)C(NC(=O)Cn4nc(C)c(Cl)c4C)C3SC2)s1 (stereo not drawn) | inactive
Cc1cc(C)nc(N/N=C/c2ccc([N+](=O)[O-])o2)n1 | inactive
COc1ccc(Cl)cc1C(=O)NNC(=O)c1nc2nc(C)cc(C)n2n1 | inactive
COc1ccc(N=Nc2c(-c3ccc(OC)cc3)[nH]oc2=O)cc1 | inactive
Oc1[nH]c2ccc(Br)cc2c1N=Nc1nn[nH]n1 | inactive
COc1ccc(C(=O)NC(=S)N2CCCCC2c2cccnc2)cc1OC (stereo not drawn) | inactive
Cc1nc2ccc(NC(=S)N3CCC(C)CC3)cc2nc1C | inactive
